Experimental findings from PubChem BioAssay (Tox21) are described below.

SMILES strings stand for the structures. Results filed as inconclusive are left out. Values without a mark were called inactive. Active and inactive are the calls of the source. Unless noted, calls come from the whole dose curve; as a rule, active = well fitted curve in the direction sought with a large enough effect in the repeat runs; inconclusive = weak or mixed curves; inactive = no such curve, though single readings can be large; an effect the other way counts as inactive or inconclusive.

Assay [1] deals with Retinoic acid receptor RXR-alpha (Homo sapiens) (UniProt P19793). Kind of assay: qHTS assay to identify small molecule agonists of the RXR signaling pathway (AID 1159527; calls by dose curve; note: nearly all actives have a fitted effect of over 35% in size; note: potency is the fitted concentration of half-maximal effect). A digest of the protocol: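 Using 9-cis retinoic acid as the reference agonist, chemicals were tested in HEK 293T cells […] for 16 hr; substrate loading lasted 2 hr at room temperature.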

Assay [2] is described as follows: qHTS assay to identify small molecule antagonists of the retinoic acid receptor (RAR) signaling pathway (AID 1159552; note: nearly all actives have a fitted effect of over 50% in size). A digest of the protocol: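 Test chemicals and DMSO controls were pin-transferred onto C3RL4 cells a day after seeding; retinol (1 uM final) followed at once. Luminescent reporter output was quantified after 6 hr of co-incubation and 30 min with detection reagent.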

Assay [3] in a line: qHTS assay to identify small molecule agonists of the retinoic acid receptor (RAR) signaling pathway (AID 1159553). An outline of the steps:
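Agonist activity was scored in C3RL4 cells bearing a retinoic acid response element luciferase construct. Cells were treated with compounds for 6 hr at 37 C, and luciferase signal was measured as luminescence.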

The nature of assay [4]: qHTS assay to identify small molecule antagonists of the estrogen related receptor (ERR) signaling pathway - cell viability counter screen (AID 1224818). Note: series mostly up to about 46 µM. An outline of the steps: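 Cells carrying the ERR pathway reporter were seeded and incubated for 6 hours before compound addition. After a 17.5-hour exposure at 37 C, live-cell protease activity was measured by CellTiter-Fluor fluorescence following 30 minutes of incubation.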

Assay [5] in a line: qHTS assay to identify small molecule antagonists of the estrogen related receptor signaling pathway with the pleiotropic PPARgamma coactivator (PGC) cell viability counter screen (AID 1224822; note: series mostly up to about 46 µM). A digest of the protocol: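 Seed PGC/ERR cells (2,000/well); incubate 6 h at 37 C/5% CO2; pin-transfer compounds in DMSO; incubate 17.5 h at 37 C; add CellTiter-Fluor; after 30 min read fluorescence.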

A short description of assay [6]: qHTS assay to identify small molecule antagonists of the estrogen related receptor (ERR) signaling pathway from Tox21 library - cell viability counter screen (AID 1224834). Note: nearly all actives have a fitted effect of over 30% in size. An outline of the steps:
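Cytotoxicity of test substances is gauged in the same ERR cells used for the antagonist screen, after 17.5 h of compound treatment at 37 C, by CellTiter-Fluor fluorescence measured after 30 min.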

The nature of assay [7]: qHTS assay to identify small molecule agonists of the constitutive androstane receptor (CAR) signaling pathway - cell viability counter screen (AID 1224836). Note: series mostly up to about 92 µM; nearly all actives have a fitted effect of over 45% in size. A digest of the protocol: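 23 h treatment, 37 C, 5% CO2. Cell line: HepG2 stably expressing hCAR with a CYP2B6-2.2kb construct. Co-treatment: PK11195, 0.75 uM final. Read-out: CellTiter-Fluor fluorescence intensity.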

The target in assay [8] is Nuclear receptor subfamily 1 group I member 3 (Homo sapiens) (UniProt Q14994). Kind of assay: qHTS assay to identify small molecule antagonists of the constitutive androstane receptor (CAR) signaling pathway (AID 1224838). Note: nearly all actives have a fitted effect of over 40% in size. An outline of the steps: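 Compounds were titrated across 15 concentrations onto HepG2 cells double-stably expressing hCAR and a CYP2B6-2.2kb reporter, together with 50 nM CITCO (final). After 24 h at 37 C, luciferase activity was measured by luminescence.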

For assay [9] the target is unchanged. Kind of assay: qHTS assay to identify small molecule agonists of the constitutive androstane receptor (CAR) signaling pathway (AID 1224839). Note: series mostly up to about 92 µM; nearly all actives have a fitted effect of over 15% in size. An outline of the steps: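 Compounds tested at 15 concentrations on HepG2 cells stably harbouring hCAR and CYP2B6-2.2kb reporter constructs, co-treated with PK11195 (0.75 uM final), 24 h at 37 C; luminescent reporter signal quantified.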

Assay [10] can be described thus: qHTS assay to identify small molecule antagonists of the estrogen related receptor signaling pathway with the pleiotropic PPARgamma coactivator (PGC) from Tox21 10K library - cell viability counter screen (AID 1224840; active = well fitted cell-killing curve with a large enough effect in the repeat runs, not every such curve was filed as active; note: nearly all actives have a fitted effect of over 40% in size). A digest of the protocol:
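Step one, plate 2,000 PGC/ERR cells per well; step two, incubate 6 h at 37 C/5% CO2; step three, pin-transfer compounds; step four, incubate 17.5 h; step five, add CellTiter-Fluor and read fluorescence after 30 min.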

Assay [11] in a line: qHTS assay to identify small molecule agonists of the RXR signaling pathway - cell viability counter screen (AID 1159529). Note: series mostly up to about 77 µM; nearly all actives have a fitted effect of over 50% in size. An outline of the steps: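 Compounds dissolved in DMSO were pinned onto HEK 293T cells carrying a beta-lactamase reporter under RXR-alpha control and incubated 16 hr. Cytotoxicity was then quantified by CellTiter-Glo luminescence.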
Assay [12] can be described thus: qHTS assay to identify small molecule antagonists of the retinoid acid receptor (RAR) signaling pathway - cell viability counter screen (AID 1159551). Note: nearly all actives have a fitted effect of over 35% in size. A digest of the protocol:
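Cytotoxicity counter screen in C3RL4 cells: 6 h compound exposure with 1 uM retinol (final), viability from cellular ATP by luminescence.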

For assay [13], the target named is Luciferin 4-monooxygenase (Photinus pyralis) (UniProt P08659). The experiment in a line: qHTS assay to identify small molecule inhibitors of firefly luciferase (AID 1224835). Note: nearly all actives have a fitted effect of over 25% in size. Note: potency is the fitted concentration of half-maximal effect. An outline of the steps:
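Inhibition of purified Photinus luciferase is measured by luminescence. Substrate levels (D-luciferin, ATP) sit at their KM values. Each compound is tested in a concentration series.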

Assay [14] in a line: qHTS assay to identify small molecule antagonists of the constitutive androstane receptor (CAR) signaling pathway - cell viability counter screen (AID 1224837). Note: series mostly up to about 92 µM; nearly all actives have a fitted effect of over 45% in size. A digest of the protocol: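 Multiplexed cytotoxicity read-out for the CAR antagonist screen: double-stable HepG2-CYP2B6-hCAR cells co-treated with 50 nM CITCO (final) and compound over 15 concentrations, incubated 23 hr, then assessed by CellTiter-Fluor fluorescence.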

A short description of assay [15]: qHTS assay to identify small molecule antagonists of the estrogen related receptor signaling pathway with the pleiotropic PPARgamma coactivator (PGC) from Tox21 10K library (AID 1224841; call rule not given here; note: series mostly up to about 92 µM; actives are mostly falling curves and most rising ones were filed inactive; nearly all actives have a fitted effect of over 50% in size). A digest of the protocol: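 Antagonism in this quantitative HTS is taken from loss of luciferase signal in PGC/ERR cells. Cells (2,000/well) are treated with compounds in DMSO after a 6 h settling period and read by One-Glo luminescence after 18 h.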

The nature of assay [16]: qHTS assay to identify small molecule agonists of the estrogen related receptor signaling pathway with the pleiotropic PPARgamma coactivator (PGC) from Tox21 10K library (AID 1224842). Note: nearly all actives have a fitted effect of over 15% in size. A digest of the protocol: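 Luminescence from One-Glo (30 min, room temperature) measured after PGC/ERR cells had 18 h at 37 C with pinned compound (23 nL in DMSO). Cells had been seeded at 2,000 per well and pre-incubated 6 h.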

Sequence of Retinoic acid receptor RXR-alpha (Homo sapiens) (P19793 whole entry, looked up): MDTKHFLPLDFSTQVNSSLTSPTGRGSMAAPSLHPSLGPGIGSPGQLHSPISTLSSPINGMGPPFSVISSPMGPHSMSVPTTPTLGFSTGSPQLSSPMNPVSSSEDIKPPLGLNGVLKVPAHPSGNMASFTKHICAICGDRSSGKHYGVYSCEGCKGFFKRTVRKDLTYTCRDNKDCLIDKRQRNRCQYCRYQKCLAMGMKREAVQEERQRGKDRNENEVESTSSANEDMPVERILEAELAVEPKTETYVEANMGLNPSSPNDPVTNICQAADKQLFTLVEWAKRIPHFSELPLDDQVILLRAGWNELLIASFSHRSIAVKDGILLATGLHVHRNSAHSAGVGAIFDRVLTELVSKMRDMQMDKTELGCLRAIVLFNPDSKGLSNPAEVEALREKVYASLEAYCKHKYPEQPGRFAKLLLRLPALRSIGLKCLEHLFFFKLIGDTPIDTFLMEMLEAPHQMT
Sequence of Luciferin 4-monooxygenase (Photinus pyralis) (P08659 whole entry, looked up): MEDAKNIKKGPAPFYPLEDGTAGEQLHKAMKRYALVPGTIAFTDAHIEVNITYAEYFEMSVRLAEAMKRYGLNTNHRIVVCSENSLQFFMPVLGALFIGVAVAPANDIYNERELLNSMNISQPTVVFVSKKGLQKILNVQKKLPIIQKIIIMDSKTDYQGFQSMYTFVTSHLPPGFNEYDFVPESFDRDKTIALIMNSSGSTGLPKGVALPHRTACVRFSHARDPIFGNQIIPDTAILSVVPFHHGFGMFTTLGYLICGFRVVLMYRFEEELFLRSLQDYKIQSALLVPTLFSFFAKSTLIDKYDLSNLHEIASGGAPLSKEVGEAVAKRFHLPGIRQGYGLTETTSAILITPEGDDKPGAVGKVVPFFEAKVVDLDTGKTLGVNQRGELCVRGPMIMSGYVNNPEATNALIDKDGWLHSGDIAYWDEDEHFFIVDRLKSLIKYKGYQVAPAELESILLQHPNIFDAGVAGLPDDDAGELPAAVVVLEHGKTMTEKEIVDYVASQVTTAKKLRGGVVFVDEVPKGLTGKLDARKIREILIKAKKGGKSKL
Sequence of Nuclear receptor subfamily 1 group I member 3 (Homo sapiens) (Q14994 whole entry, looked up): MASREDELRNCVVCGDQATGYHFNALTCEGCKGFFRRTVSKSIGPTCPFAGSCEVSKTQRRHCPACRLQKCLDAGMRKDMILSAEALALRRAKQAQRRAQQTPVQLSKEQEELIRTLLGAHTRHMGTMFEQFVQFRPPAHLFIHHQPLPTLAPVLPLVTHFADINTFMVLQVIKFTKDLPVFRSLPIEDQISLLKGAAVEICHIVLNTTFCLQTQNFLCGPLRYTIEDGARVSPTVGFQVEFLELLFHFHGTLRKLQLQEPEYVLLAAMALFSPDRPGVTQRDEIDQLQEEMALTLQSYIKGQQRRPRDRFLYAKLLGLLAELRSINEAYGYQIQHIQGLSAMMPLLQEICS

For `CCN1CCCC1CNC(=O)c1cc(S(N)(=O)=O)ccc1OC` (stereo unspecified), the Potency in assay [1] was 43.6 µM (active). Moreover, the Potency result in assay [2], in assay [3], in assay [6], in [8] and in assay [9] was “inactive” in each case. Further, the result in assay [4], in assay [5], in assay [7] and in [10] was inactive.

As for `CCCCC1CCCCC(=O)O1` (stereo unspecified), the Potency result in assay [11], in assay [2], in assay [3], in assay [6], in [13] and in assay [8] was “inactive” each time. For the same compound, the Potency entry in assay [9], in assay [15] and in [16] was “inactive” throughout. Further, the call in [12], in [7], in assay [14] and in assay [10] was inactive.

As for `CCn1c(=O)c2c(nc(/C=C/c3ccc(OC)c(OC)c3)n2C)n(CC)c1=O`, the Potency entry in assay [1], in assay [13], in assay [9], in assay [15] and in assay [16] was “inactive” throughout. The call in [12], in assay [7], in [14] and in assay [10] was inactive.

Consider `Oc1cc(O)c2c(c1)O[C@H](c1ccc(O)c(O)c1)[C@H](O)C2`, for which the Potency entry in [1], in assay [2], in assay [3] and in assay [13] was “inactive” each time. Moreover, the call in assay [7] and in [10] was inactive.

As to `CCCCC=O`, the Potency in [1] is 17.4 µM (active). Also, the Potency result in [6] is “inactive”. For the same compound, the result in assay [7], in assay [14] and in assay [10] was inactive.

`CC(=O)CCc1ccc(O)cc1`: the Potency result in assay [1], in assay [6] and in [13] was “inactive” in each case. For the same compound, the outcome in [14] and in [10] was inactive.

`COCCOC(=O)CC#N`: the Potency entry in assay [11], in assay [2], in [3], in [6], in assay [13] and in assay [8] was “inactive” throughout. Further, the Potency entry in [9] is “inactive”. The outcome in [12], in assay [7], in assay [14] and in [10] was inactive.

In the case of `CCCCCCOC(=O)c1ccccc1O`, the Potency result in assay [11], in [2], in assay [3], in [6], in [8] and in assay [9] was “inactive” throughout. Also, the Potency result in assay [15] and in assay [16] was “inactive” each time. In addition, the compound was called inactive in [12], in [7], in assay [14] and in [10]. In addition, the Potency in [13] is 17.8 µM (active).

As for `Nc1ccc2cc(S(=O)(=O)O)ccc2c1`, the Potency entry in [1], in assay [6] and in [9] was “inactive” each time. Besides, the outcome in [12], in assay [7], in assay [14] and in assay [10] was inactive.

As for `C/C=C1\C(=O)C[C@H]2[C@@H]3CCC4=CC(=O)CC[C@]4(C)[C@H]3CC[C@]12C`, the Potency entry in [1] and in [6] was “inactive” in each case. Further, the result in [12], in [7], in assay [14] and in assay [10] was inactive.

With `CCCCCN(CCCCC)C(=O)C(CCC(=O)O)NC(=O)c1ccc(Cl)c(Cl)c1` (stereo unspecified), the Potency entry in [11], in [2], in assay [3], in [6] and in [9] was “inactive” in each case. Further, the call in assay [12], in assay [4], in assay [5], in assay [7], in assay [14] and in [10] was inactive.

On to `NC(=O)c1ncn([C@@H]2O[C@H](CO)[C@@H](O)[C@H]2O)c1O`, for which the Potency result in assay [11], in assay [2], in assay [3], in assay [6], in [13] and in [9] was “inactive” in each case. In addition, the compound was called inactive in [12], in assay [4], in assay [5], in assay [7], in assay [14] and in assay [10].

On to `CC(C)CCOC(=O)CC(C)C`, for which the Potency result in [1], in assay [13], in assay [8] and in [9] was “inactive” in each case. Moreover, the compound was called inactive in [12], in assay [7], in assay [14] and in [10].
